EBV gp42 block: blocks Epstein-Barr virus glycoprotein 42 binding | Q1HVG2 | Fluorescence polarization binding assay, mP read-out | inhibition, % (tested at 21.74 µM) | hit rate 0.42% among 220,000 | AID 1085; in the data active = inhibition above about 50%
EBNA-1 inh: blocks EBNA-1 binding to DNA. EBNA-1 DNA binding, fluorescence polarization. AID 1950. hit rate 0.34% among 300,000. inhibition, % at 14.8 µM; in the data active = inhibition above about 28%
ZTA DNA inh: blocks Epstein-Barr virus ZTA, an EBNA-1 counter-screen; ZTA-DNA binding, fluorescence polarization; inhibition, % at 11 µM; hit rate 0.15% among 320,000; in the data active = inhibition above about 33%
MEX-5 binding: C. elegans MEX-5 TCR-2 RNA binding activity; Q9XUB2; MEX-5/FITC-TCR2 RNA binding, fluorescence polarization; stronger effect = lower value; activity score (negative = inhibition of binding), % at 10 µM; hit rate 0.38% among 300,000; AID 1832;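 active = inhibition past about -25% in most replicates, and total fluorescence under double the plate's negative control median, limit read from the data; inconclusive = replicates evenly split on the limit, or fluorescence at least double controls; inactive = too little inhibition in most replicates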;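 note: 0% = DMSO and -100% = 5 µM competing unlabeled TCR2 RNA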
Target sequence (Q9XUB2 whole entry, looked up): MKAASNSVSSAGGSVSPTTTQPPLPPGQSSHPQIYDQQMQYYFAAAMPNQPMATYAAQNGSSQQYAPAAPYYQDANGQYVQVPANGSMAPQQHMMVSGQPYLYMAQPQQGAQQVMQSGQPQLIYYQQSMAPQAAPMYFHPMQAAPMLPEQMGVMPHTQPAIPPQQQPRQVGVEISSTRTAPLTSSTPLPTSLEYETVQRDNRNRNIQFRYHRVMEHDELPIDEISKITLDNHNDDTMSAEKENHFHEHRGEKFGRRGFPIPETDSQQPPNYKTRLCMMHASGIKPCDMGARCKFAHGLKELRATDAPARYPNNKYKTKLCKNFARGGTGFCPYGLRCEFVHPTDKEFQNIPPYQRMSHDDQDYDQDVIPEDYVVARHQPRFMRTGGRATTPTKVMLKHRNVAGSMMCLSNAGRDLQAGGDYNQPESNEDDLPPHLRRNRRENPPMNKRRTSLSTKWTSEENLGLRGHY
Zta DNA confirm: EBV ZTA DNA binding inhibition, confirmation; shares compounds with ZTA DNA inh; Zta-ZRE DNA binding, fluorescence polarization; inhibition, % at 11.1 µM; hit rate 30% among 320;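 active = mean inhibition across triplicate runs above the hit threshold derived for the original primary screen, cut at about 33% in these data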;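 note: 0% = Zta with DMSO and 100% = wells lacking Zta protein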
EBNA-1 counter: EBNA-1 DNA binding inhibition, counter-screen for ZTA; 320 tested, under 10 active; shares compounds with ZTA DNA inh; AID 2362; fluorescence polarization; inhibition, % at 14.8 µM; call rule not given here
* marks the source's active call; other numbers are inactive results; u = inconclusive; x = no result given. Sampled rows, rich in hits. Any-hit rate of the full collection: about 1%.

SMILES	EBV gp42 block	EBNA-1 inh	ZTA DNA inh	MEX-5 binding	Zta DNA confirm	EBNA-1 counter
CC(C)N(C(=O)Nc1ccc2nsnc2c1)C(C)C	3.9	-9.9	73.5*	1.3	8.9	4.7
CC1CCCC(NC(=O)COC(=O)c2cccc(S(=O)(=O)N3CCCCC3)c2)C1C (stereo not given)	x	x	40.8*	x	0.3	7.6
Cc1cccc(NC(=O)CCNC(=O)c2ccco2)c1	-9.6	3.2	44.4*	0.0	4.1	-8.7
O=C(COC(=O)c1nc(Cl)ccc1Cl)NC1CCCCC1	x	x	2.3	x	x	x
O=C(O)/C(=C\c1ccc2ccccc2c1)c1cccc2ccccc12	x	8.4	36.4*	-2.1	1.8	8.5
COc1ccc(C(=O)N(C)CCCC2CCCC2)cc1OC1CCN(C(C)C)CC1	x	8.3	34.2*	-1.2	-2.6	-9.7
c1ccc(COc2ccc(Oc3nc(N4CCCCC4)nc(N4CCOCC4)n3)nn2)cc1	-33.4	13.5	6.9	-0.4	x	x
Cc1nc2c(-c3ccc(F)cc3)cnn2c(N)c1-c1ccc(F)cc1	x	-1.1	38.0*	3.6	-1.9	-11.8
COc1cccc2c1C(=O)c1c(O)c3c(c(O)c1C2=O)C[C@](O)(C(C)=O)C[C@H]3O[C@@H]1C[C@@H](N)[C@@H](O)[C@@H](C)O1	x	-3.9	43.6*	u	74.6*	-5.0
Cc1ccc(-n2nc(C(=O)NCc3ccco3)c3c4ccccc4n(C)c3c2=O)cc1	-16.2	15.5	45.4*	-3.9	0.7	22.4
O=C(NCCCN1CCOCC1)c1ccc(/C=C2\Oc3ccccc3N(Cc3ccccc3F)C2=O)cc1	x	-1.2	48.0*	-0.9	14.2	-6.3
O=[N+]([O-])c1cccc(S(=O)(=O)Nc2nc3ccccc3nc2Nc2cccc(S(=O)(=O)N3CCCCC3)c2)c1	-3.9	x	x	-0.8	x	x
COc1cccc(NC(=S)N2CCc3cc(OC)c(OC)cc3C2)c1	-14.1	-5.4	47.9*	-2.2	-7.7	-1.9
COCCCN(C(=O)c1cc2c(s1)CCCCC2)c1c(N)n(Cc2ccccc2)c(=O)[nH]c1=O	x	12.2	161.7*	1.3	15.1	0.5
Nc1ccc(N2CCOCC2)c2nonc12	-13.9	-2.9	54.9*	-0.6	1.6	7.1
O=C(NCc1ccccc1)C(c1ccccc1F)N(C(=O)c1csnn1)C1CCCC1 (stereo not given)	x	-8.9	-17.7	0.2	x	x
CC1(C)CCC[C@]2(C)C(CS(=O)c3ccccc3)=C(C=O)CC[C@@H]12 (stereo not given in full)	x	2.2	5.9	-4.5	x	x
Cc1sc2ncnc(NCC(O)c3ccc([N+](=O)[O-])cc3)c2c1C (stereo not given)	x	1.0	-4.0	-3.1	x	x
CCc1ccc2c(c1)C(=O)C[C@]1(CCC[C@H](C)C1)O2	x	3.3	5.2	0.8	x	x
Cc1ccc(C(=O)Nc2ccc(C(=O)N/N=C/c3ccncc3)cc2)cc1	-10.3	-1.7	47.2*	0.1	45.1*	-8.3
O=C(O)CC(NC(=O)CCc1ccccc1)c1ccc(Cl)cc1 (stereo not given)	x	10.6	61.7*	0.5	-0.9	-4.6
COc1ccc(Sc2nc3ccccc3n3c(C(F)(F)F)nnc23)cc1	-15.8	7.1	46.9*	-0.7	-4.2	-2.7
COc1ccc(NC(=S)Nc2ccc3nsnc3c2)cc1	0.9	19.5	38.1*	0.3	5.3	-2.0
COc1ccc(CNC(=O)CN2CCN(c3ccccc3O)CC2)cc1OC	x	7.8	5.2	0.8	x	x
CCC(CC)c1nnc(NC(=O)C2CC(=O)N(C3CCCC3)C2)s1 (stereo not given)	x	-2.4	-0.4	-1.4	x	x
SMILES	EBV gp42 block	EBNA-1 inh	ZTA DNA inh	MEX-5 binding	Zta DNA confirm	EBNA-1 counter
O=C1c2ccccc2C(=O)c2c1cccc2N1CCCC1	27.6	8.1	8.3	-3.1	x	x
CN(C)c1ccc(/C=C/c2ccc3ccccc3n2)cc1	-26.6	-11.4	12.4	1.5	x	x
COc1ccc(CNC(=O)C(=O)NCC2OCCN2S(=O)(=O)c2ccccc2)cc1 (stereo not given)	x	-2.5	-3.1	-0.7	x	x
CCOC(=O)c1cc(-c2ccccc2)nc2nc(N(CC)CC)sc12	x	-5.0	10.6	-1.7	x	x
O=C(N/N=C/c1cccc(C(F)(F)F)c1)c1cc2c(s1)-c1ccccc1CC2	1.2	-7.8	15.1	1.1	x	x
COc1ccc2nc(SCC(=O)Nc3cc(C)on3)c(C#N)cc2c1	x	-6.3	49.8*	-5.1	11.5	5.5
CCOC(=O)c1cc2c(C)n(-c3ccc(N(C)C)cc3)c(C)c2cc(C(=O)OCC)c1=O	0.2	-5.8	159.7*	0.0	6.3	-0.7
CCOc1ccc(NC(=S)Nc2ccc3nsnc3c2)cc1	-5.9	3.7	66.9*	2.0	0.7	0.8

Screening results (PubChem)
